This note sets out measurements from PubChem BioAssay AID1578 (Sanford-Burnham Center for Chemical Genomics, 2009).

The whole screen tested about 290,000 compounds, of which about 3,000 (1%) were called active. The sample as a whole holds a higher share of actives than the screen did. Unmarked numbers belong to inactive results. No stated cut-off is given here; in the data, active means inhibition mostly above about 36% (no sharp cut-off); inactive means mostly below about 34%.

What is called inhibition is the relative decrease from the control value, in per cent.

The nature of this test: inhibition of NOD1-driven NF-kB reporter – cell-based, luminescence, uHTS, primary screen (AID 1578).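 Further: HEK-293T reporter cells stimulated with the NOD1 agonist gamma-tri-DAP.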 To be noted: NOD1-driven NF-kB luciferase reporter cells, at 4 µM, stronger effect = higher value.
Take `CCOc1ccccc1NC(=O)Nc1ccc2c(c1)OCO2`: the inhibition was -52.1%. For `CCOc1ccc(/C(O)=C2/C(=O)C(=O)N(c3ncccn3)C2c2ccc(Cl)cc2)cc1` (stereo not given), the inhibition is -1%.

As to `CC1CCCCC1NC(=O)CN1C(=O)CSc2cc(S(=O)(=O)N3CCCCCC3)ccc21` (stereo not given), the inhibition was -19.4%.

`Cc1c(N)cc[n+](CC(=O)c2ccccc2)c1C`: the inhibition was -3.9%.

Consider `Fc1ccc(-c2noc(-c3ccc4c(c3)CCO4)n2)cc1`, for which the inhibition is -17.4%. With `COc1cccc(/C=N/NC(=O)CSc2cccc3cccnc23)c1`, the inhibition was 33.4% (active). To `COCCn1c(Cc2ccccc2)nnc1SCC(=O)Nc1cc(C)on1` belongs -22.5%; to `CCCCNC(=O)Cn1c(-c2ccc(OC)cc2)noc1=O`, -2.3%. The value for `CC(C)[C@H](NC(=O)N1CCn2c1nc1ccccc12)C(=O)N[C@@H](C(=O)O)c1ccccc1` was 1.1%; that for `O=C(CSc1ccc(-c2ccccn2)nn1)NCc1ccc(F)cc1` was -16.2%; that for `CCN1CCN(CCOCCOc2ccccc2)CC1` was 75.5% (active).

As for `Cc1c(C)c2ccc(O[C@@H]3O[C@H](CO)[C@H](O)[C@H](O)[C@H]3O)cc2oc1=O`, the inhibition is -1%. To `Cc1cc(CNC(=O)c2ccc(C)c([N+](=O)[O-])c2)c2ccccc2n1` belongs 26.1%; to `CC(=O)Nc1ccc(NC(C)=C(C#N)C#N)cc1`, -12.5%; to `COC(=O)N/N=C(\C)c1ccc2ccccc2c1OC(F)F`, -30%. Take `Cn1c(=O)c2nc3ccccc3nc2n(C)c1=O`: the inhibition is -21.3%. To `Cc1ccc(CS(=O)(=O)CCC(=O)NCCCN2CCCC2)cc1` belongs -5.9%. To `COc1ccc(CNCc2ccc3c(c2)OCO3)c(OC)c1OC` belongs -18%. To `CCOC(=O)c1cnc2nc(NCc3ccc(OC)c(OC)c3)[nH]n2c1=O` belongs -26.1%; to `COCCn1c(C)cc(C2=NNC(=Nc3ccccc3)SC2)c1C`, -63.4%.

`CCCn1nc([N+](=O)[O-])c(C(C#N)c2nc3ccccc3o2)c(Cl)c1=O` (stereo not given): the inhibition was 80.5% (active). As to `Cc1ccc[n+](CC(=O)/C=C2\N(C)c3ccccc3C2(C)C)c1`, the inhibition was 27.4%.

Regarding `COc1ccc(CSc2nc(CSC)cc(N3CCOCC3)n2)cc1`, the inhibition was 7.8%. The value for `COc1ccccc1Oc1nc(-c2ccccc2)cc(C)c1S(C)(=O)=O` was -16.2%; that for `NC(=O)NC(=O)CSc1ccccc1` was -37.5%. The value for `Cc1sc2nc[nH]c(=S)c2c1-c1ccccc1` was 99.2% (active).

As for `CCCCn1c(Cc2ccccc2)nnc1SCC(=O)Nc1cc(C)on1`, the inhibition was 112% (active). In the case of `Cc1ccc(NC(=O)c2cc(C)nc3ccccc23)c(C)c1`, the inhibition was -34.7%.

On to `CCCCn1c(NC(C)=O)c(C#N)c2nc3ccccc3nc21`, for which the inhibition was 22.5%. Turning to `Brc1ccc(C=Nc2ccc3c(c2)OCCOCCOCCO3)s1`, the inhibition was -40.4%. The value for `COc1ccc(CCNC(=O)C/C(C)=N/NC(=O)COc2ccc(C)cc2Br)cc1OC` was 39.1%; that for `NC(=O)C(C(=O)/C=C/c1ccc(Cl)cc1)=C1SCCS1` was 60.5% (active); that for `CN(CC(=O)Nc1ccccc1Cl)C(=O)c1cc(=O)[nH]c2ccccc12` was -12.4%. The value for `CCOc1ccccc1NC(=O)CSc1ccccc1` was -13.6%; that for `CC(NC(=O)C1CCCC1)C1CC2CCC1C2` (stereo not given) was 96.5% (active). The value for `Cc1oc(-c2ccccc2)cc1C(=O)NC(Cc1c[nH]c2ccccc12)C(=O)O` (stereo not given) was -35.2%; that for `COc1cc(-c2c(-c3cccc(C)c3)oc3ccccc23)cc(OC)c1OC` was 4.2%. `CCC(=O)N1CCc2cc(S(=O)(=O)Nc3ccccc3C)ccc21`: the inhibition is 3.4%. Consider `CN(C)c1ccc(C2CC(=O)C=C(Nc3ccccc3N)C2)cc1` (stereo not given), for which the inhibition was -11.3%. To `CC1=C(C)C(=O)C(N2CCOCC2)=CC1=O` belongs -11.2%. To `CC(Nc1nc(-c2ccccc2F)nc2ccccc12)c1ccccc1` (stereo not given) belongs -6.1%; to `CCCCCc1ccc(-c2ccc(/C=C/C(=O)O)cc2)nc1`, -27.7%; to `COc1ccc2c(c1)[nH]c1c(N3CCN(Cc4ccc5c(c4)OCO5)CC3)ncnc12`, 86% (active). The value for `Cc1cc(=O)oc2cc(OCC(=O)NC(Cc3c[nH]c4ccc(O)cc34)C(=O)O)c(Cl)cc12` (stereo not given) was -16.2%; that for `CCOC(=O)c1cccc(NC(=O)Nc2ccc(OCC)cc2)c1` was -13.8%; that for `Cc1cc(-c2ccc(C)c(S(=O)(=O)NCc3ccc(OC(C)C)cc3)c2)on1` was -14.2%. `COc1ccc(Cn2c(/C=C/c3ccccc3)nc3ccccc32)cc1`: the inhibition is -65.7%. The value for `Cc1ccc(N2CN=c3s/c(=C\c4ccccn4)c(=O)n3C2)cc1` was -21.2%; that for `O=C(COC(=O)c1cc([N+](=O)[O-])ccc1Cl)NC1CCCC1` was 1.2%; that for `O/N=C/c1ccccc1Oc1ccccc1` was 22.6%. Turning to `CCC(C)(C)NC(=O)C(c1ccc(OC)cc1)N(Cc1ccc(OC)cc1)C(=O)CCC(=O)Nc1cc(C)on1` (stereo not given), the inhibition is -11.8%. The value for `CC(C)(C)NC(=S)NCc1cccnc1` was 5.8%. To `Cc1ccc(C(=O)n2c3ccccc3c3ccccc32)cc1` belongs 7.1%; to `O=C(Nc1cccc(C(=O)O)c1)Nc1ccc2c(c1)OCO2`, 74.1% (active); to `CCOC(=O)C1CCN(C(=O)CCc2ccc(S(=O)(=O)NC(C)C)cc2)CC1`, -6.7%. The value for `CN1C(CC(=O)Nc2ccc(Br)cc2)c2ccccc2CC1(C)C` (stereo not given) was 92.6% (active).

For the molecule `C=CCN(CC=C)c1cnn(-c2nc3ccccc3[nH]2)c(=O)c1Cl`, the inhibition was 11.7%. Regarding `Cc1nnc(NC(=O)c2nc(S(=O)(=O)Cc3ccccc3C)ncc2Cl)s1`, the inhibition is 41.7%. Consider `O=c1oc2ccccc2cc1-c1cn(-c2ccccc2)c(=S)[nH]1`, for which the inhibition was 98.5% (active). Take `Cc1cccc(N2CCN(c3ccc4cc(S(=O)(=O)N5CCCCC5)ccc4n3)CC2)c1C`: the inhibition is 25.6%.
